High-throughput results (PubChem BioAssay)
This is one part of a sample in which hits are shown more often than they occur.
IDE exosite inh – insulin-degrading enzyme (human) exo-site inhibition; purified IDE, FL-6b probe fluorescence polarization; stronger effect = lower value; 17,000 compounds, 6.3% hits; P14735; z-score at 20 µM;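 active means z-score of -3 or lower, meaning strong loss of probe binding signal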;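 further: His-tagged human IDE residues 42-1019 made in E. coli with 30 nM FL-6b probe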
Target sequence (P14735 42-1019 limits assumed): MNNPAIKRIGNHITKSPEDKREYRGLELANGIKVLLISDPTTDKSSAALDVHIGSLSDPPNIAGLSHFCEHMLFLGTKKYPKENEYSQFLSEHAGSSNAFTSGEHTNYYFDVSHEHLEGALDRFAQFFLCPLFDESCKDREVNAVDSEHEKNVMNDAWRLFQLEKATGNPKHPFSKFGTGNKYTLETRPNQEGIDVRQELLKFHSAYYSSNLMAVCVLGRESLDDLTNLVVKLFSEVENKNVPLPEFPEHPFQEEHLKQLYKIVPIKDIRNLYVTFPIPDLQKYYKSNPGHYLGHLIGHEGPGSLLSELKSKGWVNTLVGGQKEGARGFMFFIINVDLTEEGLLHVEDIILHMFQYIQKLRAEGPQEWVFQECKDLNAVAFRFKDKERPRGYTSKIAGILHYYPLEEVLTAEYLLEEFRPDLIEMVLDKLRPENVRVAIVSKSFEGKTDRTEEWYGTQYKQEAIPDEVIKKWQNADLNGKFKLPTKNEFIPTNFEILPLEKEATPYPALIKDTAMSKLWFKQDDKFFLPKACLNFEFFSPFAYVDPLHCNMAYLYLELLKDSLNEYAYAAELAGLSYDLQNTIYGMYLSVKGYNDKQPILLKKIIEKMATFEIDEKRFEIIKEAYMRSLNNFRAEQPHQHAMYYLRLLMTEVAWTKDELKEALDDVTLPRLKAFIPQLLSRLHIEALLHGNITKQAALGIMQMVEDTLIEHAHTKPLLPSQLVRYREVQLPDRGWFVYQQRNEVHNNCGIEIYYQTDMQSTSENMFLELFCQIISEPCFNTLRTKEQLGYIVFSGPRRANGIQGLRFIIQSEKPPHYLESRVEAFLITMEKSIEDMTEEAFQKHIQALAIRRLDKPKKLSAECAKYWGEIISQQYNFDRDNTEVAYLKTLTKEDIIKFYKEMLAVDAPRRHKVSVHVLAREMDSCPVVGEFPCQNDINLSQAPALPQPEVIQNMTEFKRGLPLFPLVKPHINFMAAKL
An asterisk follows results filed as active; ! = a repeat was not active.

SMILES	IDE exosite inh
OC[C@H]1[C@@H](c2ccc(C#Cc3ccccc3)cc2)[C@@H]2CN(Cc3cncnc3)CCCCN12	-16*
N#C[C@@H]1[C@H](c2ccc(C3=CCCCC3)cc2)[C@H](CO)N1C(=O)c1cccc(F)c1	1.4
CCCC(=O)N1CC2(C1)CN(Cc1ccccc1F)[C@@H](CO)c1c2c2ccc(OC)cc2n1C	-0.33
O=S(=O)(c1ccccc1)N1CCCCN2[C@@H](CO)[C@@H](c3ccc(C#Cc4cccnc4)cc3)[C@@H]2C1	1.6
O=C(c1cnccn1)N1CC(=O)N2[C@H](CO)[C@H](c3ccc(-c4ccc(F)cc4)cc3)[C@H]2C1	4
CCc1cnc(N2[C@H](C#N)[C@H](c3ccc(-c4cccc(F)c4)cc3)[C@@H]2CO)s1	0.68
N#C[C@H]1[C@H](c2ccc(C#Cc3ccc(F)cc3)cc2)[C@H](CO)N1C(=O)C1CCCC1	4
C[C@@H](O)C#Cc1ccc([C@H]2[C@H](CO)N3CCCCN(C(=O)c4ccncc4)C[C@@H]23)cc1	4.6
C[C@H]1CN([C@@H](C)CO)C(=O)c2cc(-c3ccc(C#N)cc3)cnc2O[C@@H]1CN(C)Cc1cccnc1	0.34
Cc1ccccc1-c1ccc([C@H]2[C@@H](CO)N3CCCCN(C(=O)Nc4ccccc4)C[C@@H]23)cc1	-1.4
CCCC#Cc1ccc([C@@H]2[C@H](CO)N3C(=O)CN(C(=O)Cc4cccnc4)C[C@@H]23)cc1	-0.58
COc1ccccc1-c1ccc([C@H]2[C@@H](CO)N(C(=O)C3CCOCC3)[C@H]2C#N)cc1	-8.3*
O=C(c1ccncc1)N1CC(=O)N2[C@H](CO)[C@@H](c3ccc(C#CCC4CCCC4)cc3)[C@@H]2C1	0.71
COc1ccc(NC(=O)N2CCCCN3[C@@H](CO)[C@H](c4ccc(-c5ccccc5C)cc4)[C@@H]3C2)cc1	-10*
O=C(Nc1ccc(F)cc1)N1[C@@H](CO)[C@@H]2c3ccccc3NC[C@@H]21	-0.52
CN1C(=O)c2cc(NS(=O)(=O)c3cccc(F)c3)ccc2OC[C@H]2O[C@H](CC(=O)NCCN3CCCCC3)CC[C@H]21	-0.83
N#C[C@@H]1[C@@H](c2ccccc2-c2ccccc2)[C@H](CO)N1C(=O)NC1CCCC1	3.2
CCCC(=O)N1CCC2(CC1)CN(C(C)=O)[C@H](CO)c1c2c2ccc(OC)cc2n1C	0.93
OC[C@@H]1[C@@H](c2ccc(-c3ccccc3F)cc2)[C@H]2CN(Cc3ccncc3)CCCCN12	4.1
COc1ccc(C#Cc2ccc([C@H]3[C@H]4CN(C(=O)c5ccncc5)CCCCN4[C@H]3CO)cc2)cc1	3
CN(C)C(=O)c1ccc(-c2ccc([C@@H]3[C@H]4CN(C(=O)C5CCC5)CC(=O)N4[C@H]3CO)cc2)cc1	3
CCc1nc(N2[C@H](C#N)[C@@H](c3ccccc3-c3ccccc3F)[C@@H]2CO)sc1C	0.23
CNC(=O)C[C@H]1CC[C@H]2[C@@H](COC[C@@H](O)CN2Cc2ccccc2F)O1	1.4
CC(C)CC#Cc1ccc([C@@H]2[C@@H](CO)N3C(=O)CN(C(=O)CN4CCOCC4)C[C@@H]23)cc1	2.8
COc1cccc(C(=O)Nc2ccc3c(c2)C(=O)N(C)[C@H]2CC[C@@H](CC(=O)N[C@H](C)c4ccccc4)O[C@@H]2CO3)c1	-3.6*
SMILES	IDE exosite inh
O=C(Nc1ccccc1F)N1CCCCN2[C@@H](CO)[C@@H](c3ccc(/C=C/c4ccccc4)cc3)[C@@H]2C1	-1.2
COc1cccc(-c2ccc([C@H]3[C@H](C#N)N(C(=O)Cc4ccccc4)[C@H]3CO)cc2)c1	-3*
O=C(Nc1ccccc1F)N1CCCCN2[C@H](CO)[C@H](c3ccc(C#Cc4ccccc4)cc3)[C@H]2C1	-2
COC(=O)c1ccc(CN2CC(=O)N3[C@H](CO)[C@@H](c4ccc(Br)cc4)[C@@H]3C2)cc1	-3.5*
CCS(=O)(=O)N1CC(=O)N2[C@H](CO)[C@@H](c3ccc(C#CCc4ccccc4)cc3)[C@@H]2C1	1.7
COc1ccc(C#Cc2ccc([C@@H]3[C@@H](CO)N4C(=O)CN(C(=O)C5CCOCC5)C[C@@H]34)cc2)cc1	-0.35
CN(C)C(=O)c1cccc(-c2ccc([C@@H]3[C@@H](C#N)N(C(=O)C4CC4)[C@@H]3CO)cc2)c1	-3.6*
O=C(c1ccncc1)N1CCCCN2[C@@H](CO)[C@@H](c3ccc(-c4ccccc4)cc3)[C@@H]2C1	-0.96
CCCNC(=O)N1C[C@@H]2N[C@H](C1)C2c1ccc(-c2ccccc2C)cc1 (stereo not given in full)	-7.8*!
C/C=C/c1ccc(C2[C@H]3CNC[C@@H]2N3Cc2cc(-c3ccccc3)on2)cc1 (stereo not given in full)	0.067
OC[C@H]1[C@@H](c2ccc(-c3ccccc3)cc2)[C@@H]2CN(Cc3cncnc3)CCCCN12	-1.1
COCC(=O)N1[C@H](CO)[C@@H]2c3ccccc3N(C)C[C@@H]21	2.5
COCCNC(=O)C[C@@H]1C[C@@H]2c3cc(NC(=O)CN(C)C)ccc3O[C@@H]2[C@@H](CO)O1	-1.2
COCC(=O)N1[C@H](CN(C)C(=O)c2ccncc2)[C@@H](c2ccccc2)[C@@H]1CO	2.4
O=C(Cc1ccccn1)N1CC(=O)N2[C@H](C1)[C@H](c1ccc(-c3ccccc3)cc1)[C@@H]2CO	-1.5
CCCC(=O)N1CCC2(CC1)CN(Cc1ccc(Cl)cc1)[C@H](CO)c1[nH]c3cc(OC)ccc3c12	-3.6*
COc1ccc2c3c([nH]c2c1)[C@H](CO)N(S(C)(=O)=O)CC31CCN(C(=O)Nc2ccccc2)CC1	0.71
COc1cccc(-c2ccc([C@H]3[C@H](CO)N4C(=O)CN(C(=O)C5CCC5)C[C@@H]34)cc2)c1	-6.8*
Cc1ccccc1-c1ccc([C@@H]2[C@@H](CO)N3CCCCN(C(=O)Nc4ccc(F)cc4)C[C@@H]23)cc1	0.29
O=C(C1CCCCC1)N1CC(=O)N2[C@@H](CO)[C@H](c3ccc(Br)cc3)[C@@H]2C1	3.8
O=C(CN1CCOCC1)N1CCCCN2[C@@H](CO)[C@@H](c3ccc(-c4ccccc4F)cc3)[C@@H]2C1	-5.1*
Cc1ccc(-c2ccc([C@@H]3[C@H]4CN(C(=O)c5ccncc5)CC(=O)N4[C@H]3CO)cc2)cc1	-4.4*
CCNC(=O)C[C@@H]1CC[C@@H]2[C@H](COC[C@@H](O)CN2C(=O)C2CCCC2)O1	0.68
COc1ccc(C#Cc2ccc([C@H]3[C@@H](CO)N4C(=O)CN(C(=O)c5ccccc5)C[C@H]34)cc2)cc1	2.2
Cc1cccc(-c2ccc([C@@H]3[C@H](CO)N4CCCCN(C(=O)c5ccncc5)C[C@@H]34)cc2)c1	-12*
SMILES	IDE exosite inh
O=C(c1ccccn1)N1CC(=O)N2[C@@H](CO)[C@H](c3ccc(-c4cccc(F)c4)cc3)[C@@H]2C1	-0.064
CCS(=O)(=O)N1CC2(CN(C)[C@@H](CO)c3c2c2ccc(OC)cc2n3C)C1	-1.1
O=C(NC1CCCC1)N1CCCCN2[C@H](CO)[C@H](c3ccc(-c4ccncc4)cc3)[C@@H]2C1	4.7
C/C=C/c1ccccc1[C@@H]1[C@H](C#N)N(C(=O)Cc2ccccn2)[C@H]1CO	-0.39
CC(C)NC(=O)N1CCCCN2[C@H](C1)[C@@H](c1ccc(C#C[C@H](C)O)cc1)[C@@H]2CO	0.79
COc1cccc(-c2ccc([C@H]3[C@H]4CN(C(=O)c5ccc(F)cc5)CCCCN4[C@H]3CO)cc2)c1	1.4
O=C(c1cccc(F)c1)N1CCCCN2[C@H](C1)[C@H](c1ccc(C#CC3(O)CCCC3)cc1)[C@@H]2CO	-1.3
O=C(Cc1ccccn1)N1CC(=O)N2[C@H](C1)[C@H](c1ccc(C#CCC3CCCC3)cc1)[C@@H]2CO	1
Cc1noc(C)c1S(=O)(=O)N1[C@@H]2CNC[C@H]1C2c1ccc(-c2cccc(F)c2)cc1 (stereo not given in full)	-0.44
